This is part of a sample that, as a whole, favours compounds with a hit. Of some 83,000 tested, about 20% had one in any assay.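 Values shown are percent growth following 48 h exposure of cells in 96-well plates to a single concentration of compound; below 10 was considered active.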 The source made the active and inactive calls.
Tests used:
Experiment in all cases: NCI-60 one-dose screen, 48 h (100 = growth as untreated, 0 = no growth, -100 = all killed)
SR leukemia = details: 10 µM unless noted
RPMI-8226 leukemia = details: 10 µM
OVCAR-8 ovarian = details: 10 µM unless noted
OVCAR-4 ovarian = details: 10 µM unless noted
SK-OV-3 ovarian = details: 10 µM
OVCAR-3 ovarian = details: 10 µM unless noted
HS 578T breast = details: 10 µM unless noted
T-47D breast = details: 10 µM
BT-549 breast = details: 10 µM unless noted
MDA-MB-435 melanoma = details: 10 µM unless noted
SW-620 colon = details: 10 µM unless noted
MCF7 breast = details: 10 µM unless noted
HCT-116 colon = details: 10 µM unless noted
KM12 colon = details: 10 µM unless noted
OVCAR-5 ovarian = details: 10 µM unless noted
IGROV1 ovarian = details: 10 µM unless noted
NCI/ADR-RES ovarian = details: 10 µM unless noted
HCC-2998 colon = details: 10 µM unless noted

SMILES	growth (SR leukemia)	growth (RPMI-8226 leukemia)	growth (OVCAR-8 ovarian)	growth (OVCAR-4 ovarian)	growth (SK-OV-3 ovarian)	growth (OVCAR-3 ovarian)	growth (HS 578T breast)	growth (T-47D breast)	growth (BT-549 breast)	growth (MDA-MB-435 melanoma)	growth (SW-620 colon)	growth (MCF7 breast)	growth (HCT-116 colon)	growth (KM12 colon)	growth (OVCAR-5 ovarian)	growth (IGROV1 ovarian)	growth (NCI/ADR-RES ovarian)	growth (HCC-2998 colon)
O=C(COc1ccc(/C=C2\CSc3ccccc3C2=O)cc1)c1ccc(Cl)cc1	93.1% (inactive)	95.8% (inactive)	110% (inactive)	107% (inactive)	107% (inactive)	96% (inactive)	109% (inactive)	94.8% (inactive)	110% (inactive)	95.6% (inactive)	115% (inactive)	114% (inactive)	94.1% (inactive)	106% (inactive)				
O=C1c2c(c3c4cc(Br)ccc4[nH]c3c3ccc4ccccc4c23)C(=O)N1O	33.9% (inactive)	58.9% (inactive)	84.1% (inactive)			107% (inactive)	117% (inactive)	69.3% (inactive)	93.4% (inactive)	94.6% (inactive)	68.8% (inactive)	43.3% (inactive)	83.6% (inactive)	87.5% (inactive)	111% (inactive)	70.2% (inactive)	98.1% (inactive)	95.1% (inactive)
Cc1nc2cc(Nc3nc(N4CCCCC4)nc(N4CCOCC4)n3)ccc2n1Cc1ccccc1	25.2% (inactive)	17.7% (inactive)		-63.9% (active)	39.8% (inactive)	-3.53% (active)	34.6% (inactive)	-8% (active)	63.2% (inactive)	52.8% (inactive)	44.1% (inactive)	65.5% (inactive)	-49.9% (active)	18.3% (inactive)	55.8% (inactive)	47% (inactive)	27% (inactive)	94.3% (inactive)
CN(C)C(=S)SCN1C(=O)c2ccc([N+](=O)[O-])cc2S1(=O)=O	75.8% (inactive)	116% (inactive)	98.5% (inactive)	103% (inactive)	107% (inactive)	99.3% (inactive)	93% (inactive)	102% (inactive)	80.8% (inactive)	101% (inactive)	90.1% (inactive)	97.4% (inactive)	95.7% (inactive)	96.1% (inactive)		104% (inactive)	96.4% (inactive)	102% (inactive)
COC(=O)c1c2c(c(C)[n+]([O-])c1C)C(=O)C=C(NCc1ccc(Cl)cc1)C2=O	3.91% (active)	-16.2% (active)	2.34% (active)			-28.6% (active)	-19% (active)	-33.8% (active)	-23.8% (active)	-96.1% (active)	-17.3% (active)	-63.2% (active)	-19.9% (active)	-4.32% (active)	-69% (active)	-50.9% (active)	-15.1% (active)	-34.6% (active)
COc1cc(-c2nc3ccccc3o2)cc(CN2CCN(c3ccccc3)CC2)c1O	45.1% (inactive)	53.2% (inactive)		84.6% (inactive)	116% (inactive)	63.7% (inactive)	110% (inactive)	91.5% (inactive)	55.3% (inactive)	-78% (active)	94.3% (inactive)	60.6% (inactive)	56.4% (inactive)	49.8% (inactive)	117% (inactive)	86.8% (inactive)	69.4% (inactive)	85.5% (inactive)
COc1ccc(-c2[nH]ncc2Nc2cc(OC)c(OC)c(OC)c2)cc1	116% (inactive)	33.2% (inactive)	58.1% (inactive)	51.2% (inactive)	18.4% (inactive)	5.17% (active)	49.8% (inactive)	18% (inactive)	27.3% (inactive)	-11.7% (active)	32.4% (inactive)	23.1% (inactive)	35.5% (inactive)	32.5% (inactive)		43% (inactive)		
O=C(N/N=C(\CS(=O)(=O)c1ccccc1)c1cc2cc(Br)ccc2oc1=O)c1ccccc1	122% (inactive)	121% (inactive)	101% (inactive)			108% (inactive)	99.4% (inactive)	94.1% (inactive)	102% (inactive)	100% (inactive)	102% (inactive)	98.2% (inactive)	104% (inactive)	105% (inactive)	94.1% (inactive)	110% (inactive)	105% (inactive)	103% (inactive)
O=C(COc1cccc(/C=C2\COc3ccccc3C2=O)c1)c1ccccc1	-62.4% (active)	-51.1% (active)	19.1% (inactive)	79.2% (inactive)	98.7% (inactive)	80.3% (inactive)	-28.2% (active)	75.3% (inactive)	45.5% (inactive)	43.1% (inactive)	-81.7% (active)	7.63% (active)	3.67% (active)	31.6% (inactive)				
O=c1[nH]c(-c2ccncc2)nc2sc3c(c12)CCCCCC3	40% (inactive)	91% (inactive)		1.18% (active)	31.5% (inactive)	74.1% (inactive)	85.9% (inactive)	24.6% (inactive)	98.9% (inactive)	77.7% (inactive)	72.2% (inactive)	77.4% (inactive)	46.6% (inactive)	84.4% (inactive)	80% (inactive)	69.5% (inactive)	55% (inactive)	101% (inactive)
O=C(CCc1nnc2sc(/C=C\c3ccccc3)nn12)c1nc2ccccc2[nH]1	63.5% (inactive)	72% (inactive)	92.7% (inactive)		97.2% (inactive)	115% (inactive)	83.1% (inactive)	61.1% (inactive)	93.1% (inactive)	83.8% (inactive)	118% (inactive)	77.3% (inactive)	59.7% (inactive)	92.5% (inactive)	116% (inactive)	96% (inactive)		95.8% (inactive)
Clc1ccc2c(c1)C[C@H]1C[C@@H](c3cccs3)N2O1	82.4% (inactive)	86.7% (inactive)	99.9% (inactive)		98.9% (inactive)	114% (inactive)		97.1% (inactive)	105% (inactive)	95.9% (inactive)	99.1% (inactive)	105% (inactive)	105% (inactive)	104% (inactive)	89.5% (inactive)	94.5% (inactive)	102% (inactive)	99.8% (inactive)
COc1ccc(C(=O)COc2cccc(/C=C3\CSc4ccc(C)cc4C3=O)c2)cc1	-7.75% (active)	-23.5% (active)	66.4% (inactive)	90.2% (inactive)	107% (inactive)	97.5% (inactive)	110% (inactive)	79.7% (inactive)	108% (inactive)	69.5% (inactive)	-21.5% (active)	30.9% (inactive)	53.1% (inactive)	79.6% (inactive)				
Clc1cccc(Cl)c1Nc1ccc2nnc(-c3ccncc3)n2n1	62.4% (inactive)	93.3% (inactive)	97.6% (inactive)		109% (inactive)	110% (inactive)	103% (inactive)	91.3% (inactive)	114% (inactive)	104% (inactive)	102% (inactive)	95.2% (inactive)	98.9% (inactive)	112% (inactive)	102% (inactive)	93.8% (inactive)	101% (inactive)	97.1% (inactive)
CCOC(=O)c1c(Cl)c2c(n1Cc1ccc(OC)cc1)-c1oncc1CCC2	23.7% (inactive)	52.4% (inactive)	81.5% (inactive)			102% (inactive)	67.4% (inactive)	83.6% (inactive)	70.4% (inactive)	101% (inactive)	71.1% (inactive)	82.3% (inactive)	62.3% (inactive)	96.8% (inactive)	90.1% (inactive)	84.4% (inactive)	80.6% (inactive)	66.9% (inactive)
O=c1oc2ccccc2cc1-c1csc(N=Nc2c(O)[nH]c3ccc(Cl)cc23)n1	102% (inactive)	105% (inactive)	96.3% (inactive)			107% (inactive)	105% (inactive)	98.8% (inactive)	99% (inactive)	98.9% (inactive)	103% (inactive)	93.5% (inactive)	107% (inactive)	108% (inactive)	96.2% (inactive)	107% (inactive)	105% (inactive)	104% (inactive)
O=C(N/N=C/c1ccc(F)cc1)c1[nH]c2ccc(I)cc2c1-c1ccccc1	114% (inactive)	22% (inactive)	45.5% (inactive)	37.2% (inactive)		5.48% (active)	51.8% (inactive)	48.4% (inactive)	20.1% (inactive)	-24% (active)	33.3% (inactive)	14.3% (inactive)	14.8% (inactive)	5.42% (active)		23.8% (inactive)		
Cc1cccc2c(=O)c3c(sc12)c(NCCNCCO)nc1ccccc13	-44.1% (active)	-34.2% (active)	34% (inactive)			45.1% (inactive)	54.5% (inactive)	44.8% (inactive)	78.4% (inactive)	7.39% (active)	-67% (active)	-69% (active)	-70.6% (active)	5.93% (active)	64.9% (inactive)	16.1% (inactive)	45.1% (inactive)	-24.9% (active)
CSc1nnc(-c2sc3nnc(-c4ccccc4)c(-c4ccccc4)c3c2O)o1	62.5% (inactive)	67.2% (inactive)	85.8% (inactive)		85.5% (inactive)	86.8% (inactive)	98.4% (inactive)	75% (inactive)	74.1% (inactive)	88.4% (inactive)	92.5% (inactive)	83.5% (inactive)	60.9% (inactive)	72.9% (inactive)	101% (inactive)			

— PubChem BioAssay (NCI)
